Screening data (PubChem BioAssay)
SKBR3 24h inh = SK-BR-3 proliferation inhibitors. SK-BR-3 viability, CellTiter-Glo ATP luminescence, 24 h; stronger effect = lower value. viability, % at 10 µM. 41,000 compounds, 0.47% hits. AID 847;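 active = viability at or below the median of all test compounds minus 3 SD, in both replicates if run twice, cut at about 45% in these data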;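 note: 100% = median untreated cell wells and 0% = median positive control drug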
Her2 expr inh = lowers expression of human Her2 kinase; HER2 level % of control, % at 10 µM; SKBR-3 HER2 protein level, AlphaScreen, 18-24 h; stronger effect = lower value; 65,000 compounds, 0.69% hits; P04626; AID 645;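 active = HER2 level under 5% of the carrier-only control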;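 note: 100% = DMSO carrier and 0% = 500 nM PU-H71 HSP90 inhibitor; lower value means stronger loss of Her2 protein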
Jurkat viability = reduces viability or proliferation of Jurkat cells. Jurkat E6.1 viability, ATP luminescence, 48 h. inhibition, % at 4 µM. 56,000 compounds, 1.2% hits;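 active = inhibition above the mean inhibition of all tested compounds plus 3 SD, cut at about 28% in these data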
An asterisk follows results filed as active; / = no result given. Only some compounds are listed: those with a hit (about 1.9% of all), similar ones and a draw of the others.

SMILES	SKBR3 24h inh	Her2 expr inh	Jurkat viability
O=C(CN1C(=O)CCS(=O)(=O)c2ccccc21)Nc1cccc(Cl)c1	/	80	/
Cn1c(=O)[nH]c(=O)c2c1ncn2CCN1CCOCC1	95	109	2
COC(=O)c1sc(N2C(=O)C(O)=C(C(=O)c3ccc(C)o3)C2c2ccc(F)cc2)nc1C (stereo unspecified)	/	121	-8
Cc1cc(NS(=O)(=O)c2cccs2)no1	99	-30*	3
CCNc1nc2c(c(=O)n(Cc3ccccc3)c(=O)n2C)n1Cc1ccccc1	75	104	0
O=C(CCN1CCc2ccccc2CC1)c1ccc2c(c1)OCCO2	83	92	/
COc1ccccc1N1CCN(C(=O)c2c(-c3ccccc3)noc2C)CC1	/	35	88*
CN(C)S(=O)(=O)c1ccc(N2CCOCC2)nc1	86	94	1
O=C(NC(Cc1ccccc1)C(=O)OCC(=O)N1CCc2ccccc21)c1ccco1 (stereo unspecified)	/	78	4
CC1CN=C(N(C(=O)Nc2ccccc2)c2ccc(S(=O)(=O)N3CCOCC3)cc2)S1 (stereo unspecified)	/	1.3*	13
CCC(C)Oc1ccccc1C1CC(=O)NC2=C1C(=O)CCC2 (stereo unspecified)	87	83	40*
Cn1c(CNC(=O)Nc2cccc(Cl)c2)nnc1SCc1ccccc1	105	84	-2
Cc1ccc2oc(=O)c3cnn(CC(=O)N4CCCc5ccccc54)c3c2c1	/	71	-11
CN(C)CC(C(=O)c1ccccc1)c1ccccc1 (stereo unspecified)	6.4*	-55*	101*
Cc1cc(NC(=O)c2noc3c2CCCC3)n(-c2ccccc2)n1	89	90	1
Cc1c(C(=O)N2CCCCC2)oc2ccc(S(=O)(=O)N3CC(C)CC(C)C3)cc12 (stereo unspecified)	83	87	32*
COc1ccc(N2CCN(Cc3nc4c(c(=O)[nH]c(=O)n4C)n3CC(C)=O)CC2)cc1	/	89	2
OCCN1CCN(CC(O)COc2ccc3ccccc3c2)CC1 (stereo unspecified)	/	87	4
O=C(c1ccc2c(c1)OCCCO2)c1cccs1	/	111	1
CC(C)N1C(=O)C2C(c3ccccc3O)NC(C)(C(=O)O)C2C1=O (stereo unspecified)	/	96	-1
CCOc1cc2c(cc1OCC)C(c1cc(OC)c(O)c(OC)c1)NCC2 (stereo unspecified)	99	79	-2
COC(=O)/C(=C1/Oc2cc(C)oc(=O)c2S1)C(F)(F)F	38*	-15*	/
